A selection: hits, their analogues and other compounds. The true share with any hit is near 5.6%.
PKM2 act – PKM2 (human) enzyme activation; P14618; actives 0.34% (n = 260,000); Potency, µM (titrated, usually from 57.5 µM), for the others: at the top dose activation, usual class: activators; purified PKM2, Kinase-Glo ATP luminescence, activation; response scale: 0% is enzyme alone, no compound; note: potency is the fitted concentration of half-maximal effect; nearly all actives have a fitted effect of over 55% in size
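Purified hPK-M2 (>95% pure) converted ADP (0.1 mM final) to ATP with 0.5 mM PEP in 50 mM imidazole pH7.2, KCl, MgCl2, Tween 20, BSA; 1 h at room temperature. ATP detected by Kinase-Glo luminescence.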
Six1-Eya2 inh – blocks human Six1 binding to Eya2; activity change, % (test concentration not listed); Q15475+O00167; AID 651725; actives 0.56% (n = 360,000); AlphaScreen GST-Six1/His-Eya2 binding, biochemical; stronger effect = lower value; in the data active = activity change below about -65%; inconclusive = mostly about -30% to -63%
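GST-Six1 + His-Eya2 (5X stock: 250/500 nM); Tris pH 8.0, 300 mM NaCl, 0.05% BSA, 0.02% Tween 20; GSH donor/Ni acceptor beads; 1 h 37 °C dark; AlphaScreen readout.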
RORg inh – inhibitors of mouse ROR gamma transcriptional activity; P51450; Drosophila S2 Gal4-RORgamma UAS-luciferase reporter, 20 h; Potency, µM (highest dose often 53.6 µM), for inactives: top-dose activity change, negative = inhibition, hits mostly inhibitors; actives 5.4% (n = 310,000); AID 2551; note: potency is the fitted concentration of half-maximal effect; nearly all actives have a fitted effect of over 60% in size
Target sequence (P51450 whole entry, looked up, the tested form may be a part): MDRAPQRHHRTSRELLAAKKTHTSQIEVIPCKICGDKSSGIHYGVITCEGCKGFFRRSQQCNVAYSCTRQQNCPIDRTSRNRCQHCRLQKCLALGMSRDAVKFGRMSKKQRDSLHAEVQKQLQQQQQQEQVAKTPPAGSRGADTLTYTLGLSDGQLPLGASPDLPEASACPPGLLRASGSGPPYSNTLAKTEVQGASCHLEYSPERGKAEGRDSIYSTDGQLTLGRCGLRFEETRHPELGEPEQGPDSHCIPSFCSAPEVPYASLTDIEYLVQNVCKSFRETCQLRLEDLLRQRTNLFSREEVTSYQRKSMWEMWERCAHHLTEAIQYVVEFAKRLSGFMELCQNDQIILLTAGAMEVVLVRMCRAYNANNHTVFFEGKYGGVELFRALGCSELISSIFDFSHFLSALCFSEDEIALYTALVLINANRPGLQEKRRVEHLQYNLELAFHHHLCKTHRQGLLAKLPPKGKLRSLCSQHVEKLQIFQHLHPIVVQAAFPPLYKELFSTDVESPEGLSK
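Using a luciferase readout, inhibitors were identified by reduced reporter activity in Drosophila cells coexpressing a copper-inducible Gal4–ROR gamma fusion and UAS-driven Photinus luciferase, incubated 20 hr after 700 uM copper sulfate.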
VP16 counter – counter-screen for ROR gamma inhibitors: Gal4-VP16 reporter; Drosophila S2 Gal4-VP16 UAS-luciferase, luminescence, 20 h; Potency, µM (series often up to 53.6 µM), for inactives: top-dose activity, negative = inhibition, most hits filed as inhibitors; actives 3.5% (n = 310,000); AID 2546;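 note: Gal4-VP16 expression switched on by copper sulfate through the metallothionein promoter; potency is the fitted concentration of half-maximal effect; nearly all actives have a fitted effect of over 50% in size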
CtBP-E1A blk – inhibitors of CtBP/E1A interaction; AlphaScreen GST-E1A/His-CtBP binding, 1536-well; stronger effect = lower value; activity change, % (no concentration beside the values); actives 0.49% (n = 340,000); in the data active = activity change below about -65%; inconclusive = mostly about -30% to -63%
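Steps: dispense buffer (Tris pH 8.0, NaCl 300 mM, TCEP 1 mM, BSA, Tween 20); add 5X protein mix (GST-E1A, His-CtBP, 125 nM each); pin 23 nL compound; 2 h at 37 °C, dark; add 5X beads (50 ug/mL); 1 h; read.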
Numbers without * were called inactive; ? = inconclusive; . = no result given; ! = a repeat was not active; [ ] = another dose, or the depositor's remark. Unless noted, calls come from the whole dose curve; as a rule, active = well fitted curve in the direction sought with a large enough effect; inconclusive = small, poorly fitted or top-dose-only effect, or another doubt; inactive = no such curve, though single readings can be large; an effect the other way counts as inactive or inconclusive. % is set by controls: 0 for no effect and ±100 for the full control effect.

SMILES | PKM2 act | Six1-Eya2 inh | RORg inh | VP16 counter | CtBP-E1A blk
Cc1ccc(C(=O)NC(=S)Nc2cccc(NC(=O)c3ccccc3)c2)cc1[N+](=O)[O-] | 5% | -21 | 2.5µM* | 3.5µM* | -10
COc1ccccc1C1=Nn2c(nnc2-c2cccc(OC)c2OC)SC1 | . | . | 31% | -16% | .
O=C1N[C@@H](Cc2ccccc2)C(=O)N2CCCC12 (stereo partly drawn) | . | 8 | -11%[96.6 µM] | 3%[96.6 µM] | 2
Cc1cccc(NC(=O)c2cc3ccccc3o2)c1 | -48% | 5 | 22% | 6.3µM* | 17
Cc1ccc(Cl)cc1N1CCN(C(=O)Cc2csc(Nc3nc(=S)[nH]c4ccccc34)n2)CC1 | 4% | -17 | 0.63µM* | 3.5µM* | -15
CCC(C)c1ccccc1NC(=O)CN1CCN(C/C=C/c2ccccc2)CC1 (stereo not drawn) | -2% | 0 | 19% | 4% | -4
COc1ccc(S(=O)(=O)N2CCC3(CC2)OCCN3S(=O)(=O)c2cccs2)cc1OC | . | -2 | . | . | 1
COc1ccc(OC)c(C2C(C(N)=O)=C(C)Nc3nc(-c4cccc(Cl)c4)nn32)c1 (stereo not drawn) | 11% | 0 | ? | 18µM* | 0
COc1ccc(C2Nc3ccccc3C(=O)N2Cc2ccco2)cc1CN1C(=O)c2ccccc2C1=O (stereo not drawn) | 20µM*! | -11 | 15% | 6% | -8
COc1ccc(/C=N/NC(=S)NCCc2ccccc2)cc1 | . | -4 | 3.5µM* | 7.9µM* | .
COc1ccc2[nH]cc(CCNC(=S)NCCc3ccccc3)c2c1 | 10% | -30 | 11µM* | -23% | -24
CCc1nc(SCC(=O)c2ccc3c(c2)OCCO3)c2ccccc2n1 | 0% | -1 | -15% | ? | 6
O=c1[nH]nc(-c2ccccc2)c2ccccc12 | -1% | -1 | 17% | -4% | -1
O=C(NNC(=O)c1ccccc1OCc1ccccc1)c1ccccc1O | . | -11 | 6.3µM* | 11µM* | -19
COc1ccc(NC(=S)N(CCCN2CCOCC2)Cc2cn(C)c3ccccc23)cc1 | 2% | -27 | ? | ? | ?
O=C(Nc1ccc(NC(=O)c2ccco2)cc1)c1ccco1 | 4% | 1 | -15% | 2% | 0
O=c1c(Cc2c(F)cccc2Cl)c(O)ccn1CCc1ccccn1 | 0% | 5 | -4% | -17% | 3
COC(=O)c1ccc(CN2C(=O)C(C)N(C(=O)c3c(F)cccc3F)c3ccccc32)cc1 (stereo not drawn) | . | -2 | -1% | -1% | -4
CC1(C)OC(c2ccccc2)=C/C(=C\C=N\NC(=O)c2ccncc2)O1 | -10% | -21 | 0.4µM* | 0.56µM* | -9
Clc1ccccc1C=NNc1ccccn1 | . | 7 | . | . | 9
Cc1cccc(NC(=S)NN(Cc2ccccc2)c2ccccc2)c1C | 0% | -3 | 3.5µM* | 3.5µM* | -6
O=C(N/N=C/c1ccccc1C(=O)O)C(=O)N1CCCCC1 | 1% | 9 | 8% | 6% | 8
Cc1cccc(-n2c(O)c(C=Nc3cc(O)ccc3C)c3ccccc3c2=O)n1 | 1% | 5 | 11µM* | -15% | 16
CCSc1nnc(NC(=O)CSc2nnc(CNC(=O)c3ccc(OC)c(OC)c3)o2)s1 | -2% | -14 | 18µM* | ? | -27
COc1ccccc1N1CCN(C(=S)Nc2cccc(C)c2)CC1 | -8% | -7 | 5µM* | 20µM* | -5
SMILES | PKM2 act | Six1-Eya2 inh | RORg inh | VP16 counter | CtBP-E1A blk
Cc1ccc(C(=O)N/N=C\c2ccc(-c3ccc([N+](=O)[O-])cc3)o2)cn1 | -3% | -7 | ? | -2% | 5
Cc1cc(NC(=O)c2cc(-c3ccccn3)nc3c(Cl)cccc23)no1 | 3% | -2 | ? | -16% | 3
CCS(=O)(=O)N1CCC(C(=O)NCc2ccco2)CC1 | -1% | 4 | 25% | 2% | 2
Nc1nc(SCC(=O)Nc2cc(Cl)c(Cl)cc2Cl)n[nH]1 | . | -7 | . | . | -5
Cc1csc(NC(=O)c2cc(-c3ccco3)nc3ccccc23)n1 | -7% | ? | ? | ? | -25
S=C(Nc1ccccc1)N1CCCCCCC1 | -26% | 4 | ? | -5% | 3
NC(=S)N/N=C/c1ccc(-c2ccc([N+](=O)[O-])cc2)o1 | -4% | -28 | 7.1µM* | ? | -1
Cc1cc(/C=N/Nc2nc(N)ncc2[N+](=O)[O-])c(C)n1-c1cccc(C(F)(F)F)c1 | -24% | . | 6.3µM* | ? | .
CC1(C)Cc2c(sc3nc(-c4ccccc4)n(N)c(=O)c23)CO1 | -4% | -9 | -15% | -2% | 11
CCCCNC(=S)NC(=O)c1ccc([N+](=O)[O-])cc1 | 3% | -29 | 4.5µM* | ? | 0
CCNC(=S)N/N=C/c1cccs1 | 3% | -3 | 0.79µM* | 1.4µM* | 1
O=C(CC(=O)Nc1ccccc1[N+](=O)[O-])Nc1ccccc1[N+](=O)[O-] | . | -9 | 20% | 1% | -20
C1=CCN(Cc2ccccc2)C1 | 0% | -1 | -3% | -1% | 13
CC(C)NC(=S)Nc1ccc(Oc2ccccc2)cc1 | 2% | -9 | ? | -17% | -2
CCn1nc(C)c(CNC(=O)c2ccc(OC3CCN(Cc4ccccn4)CC3)cc2)c1C | . | -10 | -15% | 7.1µM* | -5
CCN(CC)c1ccc(/C=N\NC(=O)c2cccc3cc[nH]c23)cc1 | -6% | -23 | 7.1µM* | 18µM* | -5
CC1(C(=O)NS(=O)(=O)c2cccs2)CCN1C(=O)Cc1ccccc1 (stereo not drawn) | . | 0 | . | . | 1
CC(C)Cn1c(/C=N/Nc2nc3ccccc3[nH]2)nc2ccccc21 | -13% | -3 | 1.8µM* | 1.1µM* | 3
O=C1c2ccc([N+](=O)[O-])cc2C(=O)N1Cc1cccnc1 | 20%[11.5 µM] | -4 | 1.3µM* | -27% | -4
COc1ccc(C2CC(c3ccc(Cl)cc3Cl)n3nc(N)nc3N2)cc1 (stereo not drawn) | -12% | -5 | -10% | -2% | -1
CCCC[C@H]1CCCO[C@@](C(=O)NCc2ccc(C)o2)(C(F)(F)F)C1 | . | . | -18% | 5% | .
CCn1cc(C(=O)O)c(=O)c2cc(F)c(N3CCN(C(=S)NC(=O)c4cccc(F)c4)CC3)cc21 | -7% | 1 | 2.8µM* | 3% | 0
Cc1ccc(/C=N/NC(=O)c2c(-c3ccccc3)noc2C)c(O)c1 | -4% | . | 3.2µM* | 3.2µM* | .
O=C(NC(=S)N1CCN(c2ccc([N+](=O)[O-])cc2)CC1)c1ccccc1Cl | -4% | -5 | 0.45µM* | 1.4µM* | -15
O=C(CNC(=S)NC(=O)c1cccs1)c1ccccc1 | 0% | -6 | 8.9µM* | ? | 13
O=C1C(NS(=O)(=O)c2ccccc2)=C(N2CCN(c3ccc(F)cc3)CC2)C(=O)c2ccccc21 | 3% | -77* | -8% | -1% | -88*
COc1cccc(-c2csc(N3CCN(C(=S)Nc4ccccc4Cl)CC3)n2)c1 | 5% | -22 | 11µM* | ? | -4
Cn1c(=O)c2c(ncn2CC(=O)N/N=C/C(Br)=C/c2ccccc2)n(C)c1=O | 11% | 0 | -25% | 9% | -18

Screens: PubChem BioAssay, National Center for Advancing Translational Sciences (NCATS)
